Assay results: PubChem BioAssay (NCI)
The panel holds about 79,000 compounds, 15% with a hit somewhere; the sample as a whole holds those more often. Values without a mark were called inactive. The source made the active and inactive calls. No stated cut-off is given here; in the data, active means growth inhibition above about 70%; inactive means the rest.

How the values were obtained:
[1] = NCI Yeast Anticancer Drug Screen. Data for the rad50 strain (AID 155);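 further: 0% = growth of vehicle-only cultures of the same strain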; settings: S. cerevisiae rad50 strain growth inhibition, stronger effect = higher value
How it was run: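 Relative growth inhibition (compound vs vehicle) was measured in yeast with a defined repair-gene alteration.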

[2] = NCI Yeast Anticancer Drug Screen. Data for the mec2-1 strain (AID 157); settings: S. cerevisiae mec2-1 strain, stronger effect = higher value
How it was run: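 Growth inhibition is read against vehicle-treated controls after compound exposure of the mec2-1 yeast strain, which is defective in DNA damage repair or cell cycle control.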

[3] = NCI Yeast Anticancer Drug Screen. Data for the sgs1 mgt1 strain (AID 161);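 further: 0% = growth of cultures given vehicle only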; settings: S. cerevisiae sgs1 mgt1 strain, stronger effect = higher value
How it was run: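 This yeast growth screen uses a strain with defined DNA-repair lesions; compound-treated growth is compared with vehicle-treated growth.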

[4] = NCI Yeast Anticancer Drug Screen. Data for the cln2 rad14 strain (AID 165);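 further: 0% = growth equal to vehicle treated cultures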; settings: S. cerevisiae cln2 rad14 strain, stronger effect = higher value
How it was run: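 Growth inhibition, relative to vehicle-treated controls, is the read-out. The test organism is a yeast strain with defined genetic alterations, cln2 rad14.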

[5] = NCI Yeast Anticancer Drug Screen. Data for the bub3 strain (AID 167); settings: S. cerevisiae bub3 mutant strain, stronger effect = higher value
How it was run: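 Screening used yeast with an engineered genetic alteration affecting cell cycle control. Compound-exposed cultures were compared with vehicle cultures, and reduced growth was taken as inhibition.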

[6] = NCI Yeast Anticancer Drug Screen. Data for the mlh1 rad18 strain (AID 175); settings: S. cerevisiae mlh1 rad18 strain growth inhibition, stronger effect = higher value
How it was run: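 Cells of a genetically altered yeast strain, deficient in DNA damage repair, were treated with compound. Their growth was then compared with that of vehicle-treated cultures to give inhibition.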

[7] = at 5.0 µM (retest, dose inferred, filed as 0.5)
[8] = at 50.0 µM (retest, dose inferred, filed as 5.0)

Compound | growth inhibition [1, 7] | growth inhibition [1, 8] | growth inhibition ([1]; at 50.0 µM) | growth inhibition [2, 7] | growth inhibition [2, 8] | growth inhibition ([2]; at 50.0 µM) | growth inhibition [3, 7] | growth inhibition [3, 8] | growth inhibition ([3]; at 50.0 µM) | growth inhibition [4, 7] | growth inhibition [4, 8] | growth inhibition ([4]; at 50.0 µM) | growth inhibition [5, 7] [%] | growth inhibition [5, 8] | growth inhibition ([5]; at 50.0 µM) | growth inhibition [6, 7] | growth inhibition [6, 8] | growth inhibition ([6]; at 50.0 µM)
C/C(=C\N1CCN(c2ccc(Cl)cc2)C(C)C1)C(=O)c1ccccc1 (configuration not stated) | 7% | 89% (active) | 52.9% | 4% | 92% (active) | 30.7% | 15% | 89% (active) | 79.8% (active) | -2% | 86% (active) | 27.8% | -1 | 92% (active) | 24.9% | 4% | 87% (active) | 57.3%
O=[N+]([O-])C(=C1Nc2ccccc2N1)C(Cl)=C(Cl)Cl | 10% | 8% | -4.9% | 10% | 15% | 3.3% | 13% | 22% | 9.85% | 10% | 10% | -13.8% | 11 | 12% | -2.55% | 15% | 16% | 11%
COc1ccc(-c2[nH]c(-c3ccc(OC)cc3)c(-c3ccccn3)c2-c2ccccn2)cc1 | -4% | 16% | 80.7% (active) | -16% | 18% | 91.7% (active) | 0% | 25% | 95.4% (active) | 7% | 27% | 69.5% | 4 | -7% | 83.5% (active) | -19% | 11% | 94.7% (active)
CSCS(=O)C[C@H](CO)NC(=O)/C=C/c1c(C)[nH]c(=O)[nH]c1=O (some centres not stated) | 26% | 98% (active) | 84.5% (active) | 26% | 86% (active) | 78.6% (active) | 25% | 98% (active) | 83% (active) | 32% | 95% (active) | 62.7% | 5 | 98% (active) | 88.7% (active) | 25% | 98% (active) | 85.1% (active)
O=Cc1[nH]c(=S)[nH]c(=O)c1CCCc1ccccc1 | -15% | 79% (active) | 95.8% (active) | -7% | 90% (active) | 78.2% (active) | 15% | 97% (active) | 98.5% (active) | 17% | 92% (active) | 82.3% (active) | 5 | 95% (active) | 85% (active) | 11% | 97% (active) | 98.2% (active)
CCOC(=O)C(=Cc1ccc(OC)cc1)C(=O)OCC | 0% | 62% | 39.6% | -1% | 70% (active) | 52.4% | -3% | 65% | 55.6% | 1% | 57% | 5.95% | 18 | 86% (active) | 68.8% | -1% | 77% (active) | 66.5%
CC1=C/C(=C\c2ccc([N+](=O)[O-])o2)C(=O)O1 | 95% (active) | 99% (active) | 99.3% (active) | 86% (active) | 99% (active) | 99.5% (active) | 93% (active) | 52% | 99.2% (active) | 97% (active) | 99% (active) | 99.3% (active) | 49 | 99% (active) | 98.8% (active) | 97% (active) | 99% (active) | 99.2% (active)
O=C1C(=O)N(c2ccc(Cl)c(Cl)c2)C(=O)C(=O)C1c1nc2ccccc2o1 | 21% | 98% (active) | 97.2% (active) | 17% | 98% (active) | 92.8% (active) | 27% | 95% (active) | 97.2% (active) | 22% | 90% (active) | 94.8% (active) | 3 | 96% (active) | 83.1% (active) | 14% | 95% (active) | 96.7% (active)
COC(=O)Oc1nn(C(=O)OC)c(=O)c2ccccc12 | -18% | 87% (active) | 90.9% (active) | -3% | 45% | 24.2% | -17% | 43% | 44.4% | 7% | 66% | 99.6% (active) | 5 | 58% | 99.5% (active) | -12% | 54% | 86.5% (active)
